In all, about 2,900 compounds were measured (“NF-kB SEAP reporter activity, fold change vs agonist alone”: median about 0.99, highest 2% from about 2.6 on). For the sample, the highest values were picked, then their nearest neighbours and some compounds at random.

The record followed here is the supplement of paper PMC10037445.

Experiment [1] has as its system RAW-Dual. The experiment can be described thus: NF-kB SEAP reporter activity, fold change vs agonist alone; higher = enhanced NF-kB activity. In short, it runs like this:
(§1)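 RAW-Dual macrophages were seeded in DMEM at 50,000 cells/well in 384-well plates, given 50 nL of library stock by pin tool, and given a PRR agonist 1 h later. Plates were held at 37 °C, 5% CO2 for 20 hours, after which supernatant was read for IRF by QuantiLuc luminescence and for NF-κB by QuantiBlue absorbance at 620 nm. Reporter activity is expressed as fold change over wells that received agonist alone. A well was called cytotoxic when IncuCyte confluency fell below 70% of agonist controls in both mask sets.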

The subject of experiment [2] is RAW-Dual. The experiment can be described thus: NF-kB SEAP reporter activity, fold change vs agonist alone; cytotoxicity flag (confluency mask): cytotoxic (confluency <70% of control); higher = enhanced NF-kB activity. In short, it runs like this: as §1
Experiment [3] relates to RAW-Dual. Put plainly: NF-kB SEAP reporter activity, fold change vs agonist alone; cytotoxicity flag (confluency mask): not cytotoxic; higher = enhanced NF-kB activity. In short, it runs like this: as §1
Where [4] appears, read: library stock concentration (final ~1000-fold dilution): 10 mM, cytotoxicity flag (confluency mask): cytotoxic (confluency <70% of control), agonist: Imiquimod (TLR7) […].
The mark [5] stands for this setting: library stock concentration (final ~1000-fold dilution): 10 mM, cytotoxicity flag (confluency mask): cytotoxic (confluency <70% of control), agonist: MPLA (TLR4) […].
Setting [6] is: agonist: ODN 1826 (TLR9) 0.5 ug/mL.
The mark [7] stands for this setting: agonist: Pam2CSK4 (TLR2/6) 0.1 ug/mL.
The mark [8] stands for this setting: agonist: Pam3CSK4 (TLR2/1) 0.1 ug/mL.
[9] abbreviates: library stock concentration (final ~1000-fold dilution): 10 mM, cytotoxicity flag (confluency mask): not cytotoxic, agonist: Imiquimod (TLR7) […].
The mark [10] stands for this setting: library stock concentration (final ~1000-fold dilution): 10 mM, cytotoxicity flag (confluency mask): not cytotoxic, agonist: MPLA (TLR4) […].

As to `CC(C)COCC(CN(Cc1ccccc1)c1ccccc1)N1CCCC1.Cl.O` (stereo not given), the “NF-kB SEAP reporter activity” value in the experiment on RAW-Dual [1] (setting [4]) is 0.745; in the experiment on RAW-Dual [1] (setting [5]), 1.24.
Consider `CC(Oc1ccc2[nH]nc(/C=C/c3cnn(CCO)c3)c2c1)c1c(Cl)cncc1Cl` (stereo not given), for which the figures for the “NF-kB SEAP reporter activity” value with RAW-Dual [1] (setting [4]) and with RAW-Dual [1] (setting [5]) were 0.251 and 0.215, respectively.
`CC(Oc1ccc2[nH]nc(/C=C/c3cnn(CCO)c3)c2c1)c1c(Cl)cncc1Cl` (stereo not given) (library stock concentration (final ~1000-fold dilution): 10 mM): the “NF-kB SEAP reporter activity” value in the experiment on RAW-Dual [2] (agonist: LPS (TLR4) 0.1 ug/mL) turned out to be 0.225; in the experiment with RAW-Dual [2] (setting [6]), 0.187; with RAW-Dual [2] (setting [7]), 0.0607; in the experiment on RAW-Dual [2] (setting [8]), 0.139.
For `CC1(c2nc3c(C(N)=O)cccc3[nH]2)CCCN1` (stereo not given) (library stock concentration (final ~1000-fold dilution): 10 mM), the “NF-kB SEAP reporter activity” value came to 1.14 in the experiment on RAW-Dual [3] (agonist: LPS (TLR4) 0.1 ug/mL), 0.972 in the experiment with RAW-Dual [3] (setting [6]), 0.955 in the experiment on RAW-Dual [3] (setting [7]) and 0.991 in the experiment with RAW-Dual [3] (setting [8]).
In the case of `CC1(c2nc3c(C(N)=O)cccc3[nH]2)CCCN1` (stereo not given), the “NF-kB SEAP reporter activity” value in the experiment on RAW-Dual [1] (setting [9]) came out at 1.05; with RAW-Dual [1] (setting [10]), 0.99.
For `C=CC(=O)Nc1cc(Nc2nccc(-n3cc(CN(C)C)c(-c4ccccc4)n3)n2)c(OC)cc1N1CCOCC1` (library stock concentration (final ~1000-fold dilution): 2 mM), the “NF-kB SEAP reporter activity” value turned out to be 1.37 with RAW-Dual [3] (agonist: LPS (TLR4) 0.1 ug/mL), 0.945 in the experiment with RAW-Dual [3] (setting [6]), 0.927 in the experiment with RAW-Dual [3] (setting [7]) and 1.01 with RAW-Dual [3] (setting [8]).
As for `C=CC(=O)Nc1cc(Nc2nccc(-n3cc(CN(C)C)c(-c4ccccc4)n3)n2)c(OC)cc1N1CCOCC1`, the “NF-kB SEAP reporter activity” value turned out to be 1.12 with RAW-Dual [1] (library stock concentration (final ~1000-fold dilution): 2 mM, cytotoxicity flag (confluency mask): not cytotoxic, agonist: Imiquimod (TLR7) […]) and 1.02 in the experiment with RAW-Dual [1] (library stock concentration (final ~1000-fold dilution): 2 mM, cytotoxicity flag (confluency mask): not cytotoxic, agonist: MPLA (TLR4) […]).
`Cc1ccc(Sc2cncc3sc(C(N)=O)cc23)cc1`: the figures for the “NF-kB SEAP reporter activity” value in the experiment with RAW-Dual [1] (setting [9]) and in the experiment with RAW-Dual [1] (setting [10]) were 2.48 and 1.93, respectively.
As to `Cc1ccc(Sc2cncc3sc(C(N)=O)cc23)cc1` (library stock concentration (final ~1000-fold dilution): 10 mM), the “NF-kB SEAP reporter activity” value in the experiment on RAW-Dual [3] (agonist: LPS (TLR4) 0.1 ug/mL) amounted to 2.89; with RAW-Dual [3] (setting [6]), 2.2; with RAW-Dual [3] (setting [7]), 1.62; in the experiment on RAW-Dual [3] (setting [8]), 3.34.
The like results for `CCCC(=O)Nc1cccc(NC(=O)c2ccccc2Br)c1` (library stock concentration (final ~1000-fold dilution): 10 mM) were, in that order, 0.939, 0.996, 0.966 and 1.15.
For `CCc1ccc(NC(=O)Nc2ccccc2)cc1`, the entries for the “NF-kB SEAP reporter activity” value in the experiment with RAW-Dual [1] (setting [9]) and in the experiment on RAW-Dual [1] (setting [10]) were 0.892 and 1.01, respectively.
In the case of `CCCCCCCCCCCCCCCCCC(=O)O` (library stock concentration (final ~1000-fold dilution): 10 mM), the “NF-kB SEAP reporter activity” value in the experiment with RAW-Dual [3] (agonist: LPS (TLR4) 0.1 ug/mL) turned out to be 0.849; in the experiment on RAW-Dual [3] (setting [6]), 1.02; with RAW-Dual [3] (setting [7]) it was 0.95; in the experiment with RAW-Dual [3] (setting [8]), 1.17.
The like results for `CCc1ccc(NC(=O)Nc2ccccc2)cc1` (library stock concentration (final ~1000-fold dilution): 10 mM) were, in that order, 1.12, 0.823, 0.702 and 0.652.
On to `O=C(CCCCCCCC(=O)NCCO)NCCO`, for which the “NF-kB SEAP reporter activity” value turned out to be 0.913 in the experiment with RAW-Dual [1] (setting [9]) and 1.03 with RAW-Dual [1] (setting [10]).
With `O=C(CCCCCCC(=O)Nc1ccccc1)NO`, the “NF-kB SEAP reporter activity” value in the experiment on RAW-Dual [1] (setting [4]) was found to be 2.38; in the experiment on RAW-Dual [1] (setting [5]), 2.6.
Turning to `O=C(CCCCCCC(=O)NO)NO`, the “NF-kB SEAP reporter activity” value with RAW-Dual [1] (setting [9]) amounted to 2.03; with RAW-Dual [1] (setting [10]) it was 2.57.
The like results for `CCCC(=O)Nc1cccc(NC(=O)c2ccccc2Br)c1` were, in that order, 1.06 and 0.952.
The like results for `CCCCCCCCCCCCCCCCCC(=O)O` were, in that order, 0.96 and 1.05.
As for `O=C(CCCCCCC(=O)Nc1ccccc1)NO` (library stock concentration (final ~1000-fold dilution): 10 mM), the “NF-kB SEAP reporter activity” value with RAW-Dual [2] (agonist: LPS (TLR4) 0.1 ug/mL) worked out at 6.47; in the experiment with RAW-Dual [2] (setting [6]) it was 2.34; with RAW-Dual [2] (setting [7]) it was 0.808; with RAW-Dual [2] (setting [8]), 1.86.
For the compound `O=C(CCCCCCCC(=O)NCCO)NCCO` (library stock concentration (final ~1000-fold dilution): 10 mM), the “NF-kB SEAP reporter activity” value was determined as 1.2 in the experiment on RAW-Dual [3] (agonist: LPS (TLR4) 0.1 ug/mL), 0.998 in the experiment on RAW-Dual [3] (setting [6]), 0.991 in the experiment with RAW-Dual [3] (setting [7]) and 0.856 in the experiment on RAW-Dual [3] (setting [8]).
In the same order, the values of `O=C(CCCCCCC(=O)NO)NO` (library stock concentration (final ~1000-fold dilution): 10 mM) are 3.77, 1.62, 0.78 and 1.21.
Regarding `Br.COc1cc(Br)c(Nc2nc(-c3c(C)nc4ncccn34)cs2)c(Br)c1`, the “NF-kB SEAP reporter activity” value in the experiment with RAW-Dual [1] (setting [9]) amounted to 1.42; in the experiment on RAW-Dual [1] (setting [10]), 2.42.
Regarding `Br.COc1cc(Br)c(Nc2nc(-c3c(C)nc4ncccn34)cs2)c(Br)c1` (library stock concentration (final ~1000-fold dilution): 10 mM), the “NF-kB SEAP reporter activity” value in the experiment with RAW-Dual [3] (agonist: LPS (TLR4) 0.1 ug/mL) worked out at 1.91; in the experiment with RAW-Dual [3] (setting [6]) it was 1.96; in the experiment with RAW-Dual [3] (setting [7]), 0.305; in the experiment with RAW-Dual [3] (setting [8]) it was 0.861.
In the same order, the values of `Cl.O=C1CN2Cc3c(ccc(Cl)c3Cl)NC2=N1` (library stock concentration (final ~1000-fold dilution): 10 mM) are 0.887, 1.24, 0.872 and 1.01.
As to `Cl.O=C1CN2Cc3c(ccc(Cl)c3Cl)NC2=N1`, the “NF-kB SEAP reporter activity” value in the experiment with RAW-Dual [1] (setting [9]) stood at 1.34; in the experiment on RAW-Dual [1] (setting [10]), 1.26.
As to `CC(C)CC(NP(=O)(O)OC1OC(C)C(O)C(O)C1O)C(=O)NC(Cc1c[nH]c2ccccc12)C(=O)O` (stereo not given) (library stock concentration (final ~1000-fold dilution): 10 mM), the “NF-kB SEAP reporter activity” value in the experiment with RAW-Dual [3] (agonist: LPS (TLR4) 0.1 ug/mL) was 1.04; in the experiment on RAW-Dual [3] (setting [6]) it was 0.986; in the experiment on RAW-Dual [3] (setting [7]), 1.05; in the experiment on RAW-Dual [3] (setting [8]), 1.41.
With `CC(C)CC(NP(=O)(O)OC1OC(C)C(O)C(O)C1O)C(=O)NC(Cc1c[nH]c2ccccc12)C(=O)O` (stereo not given), the “NF-kB SEAP reporter activity” value with RAW-Dual [1] (setting [9]) came out at 0.973; in the experiment with RAW-Dual [1] (setting [10]) it was 1.03.
